# Screening data deposited in PubChem BioAssay by National Center for Advancing Translational Sciences (NCATS).
# GLP1R cytotox – qHTS of GLP-1 Receptor Inverse Agonists: Cytotox Screen | HEK293 cAMP-luciferase reporter cells, luminescence, 24 h | Potency, µM (top dose mostly 38.3 µM), for inactives: at the highest dose activity change, negative = inhibition, hits mostly inhibitors | actives 0.13% (n = 410,000) | AID 624418, 2012;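 note: loss of luciferase light is scored as toxicity; % is set by controls: 0 for no effect and ±100 for the full control effect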
#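 Here, cytotoxicity is scored as loss of luminescence. The MLSMR collection was tested on cells seeded in medium containing 10% Nu serum, with a 24 hr compound exposure preceded by 12 hours of culture.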
# Tb PFK inh – qHTS Assay to Find Inhibitors of T. brucei phosphofructokinase | AID 485367, 2010 | Potency, µM (highest dose often 57.5 µM), inactives show top-dose activity, negative = inhibition, usual class: inhibitors | ATP-dependent 6-phosphofructokinase (Trypanosoma brucei brucei), O15648 | T. brucei PFK, ADP-Glo luminescence | actives 0.17% (n = 330,000);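 note: 0% = uninhibited 1x PFK enzyme wells and -100% = no-enzyme wells; nearly all actives have a fitted effect of over 60% in size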
#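 ADP-Glo luminescence quantified ADP after 45 min at room temperature, with 1.25 nM T. brucei PFK, 0.1 mM ATP and 0.5 mM fructose-6-phosphate in pH 8.0 TEA buffer. qHTS titrations up to 57 µM; curves classified by quality.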
# GLP-1R agonist – qHTS of GLP-1 Receptor Agonists. Potency, µM (titrated, usually from 45.6 µM), inactives show top-dose activation, usual class: activators. actives 0.007% (n = 380,000). HEK293 GLP-1R CRE-luciferase, luminescence, 4-6 h; cells express a hypersensitive GLP-1R form. AID 624172, 2012; note: % of control where 0% means no effect
# Target sequence (P43220 whole entry, looked up): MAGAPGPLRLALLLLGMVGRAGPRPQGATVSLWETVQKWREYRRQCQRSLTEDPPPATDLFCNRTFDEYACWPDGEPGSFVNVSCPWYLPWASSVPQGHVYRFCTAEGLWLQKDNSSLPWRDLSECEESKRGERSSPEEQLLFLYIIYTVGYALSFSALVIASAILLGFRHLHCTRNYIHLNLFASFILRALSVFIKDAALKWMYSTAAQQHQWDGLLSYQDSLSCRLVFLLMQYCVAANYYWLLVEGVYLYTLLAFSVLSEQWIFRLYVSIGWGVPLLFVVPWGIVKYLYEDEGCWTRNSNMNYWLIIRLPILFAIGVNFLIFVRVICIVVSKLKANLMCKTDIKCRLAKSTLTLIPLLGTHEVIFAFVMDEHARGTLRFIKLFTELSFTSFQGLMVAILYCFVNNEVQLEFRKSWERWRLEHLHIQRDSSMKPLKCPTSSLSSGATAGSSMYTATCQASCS
# Pin1 inh – qHTS Assay to Find Inhibitors of Pin1; actives 0.009% (n = 390,000); Potency, µM (series often up to 115 µM), without a hit: at the top dose activity, negative = inhibition, actives largely listed as inhibitors; Pin1 FP peptide displacement, HiFluor488, 10 min; AID 504891, 2011; Peptidyl-prolyl cis-trans isomerase NIMA-interacting 1 (Homo sapiens), Q13526; active = well fitted inhibition curve with a large enough effect in the polarisation, with a control signal flat, not every such curve was filed as active; inconclusive = small, poorly fitted or top-dose-only effect, or effect the other way, or a change in a side signal; inactive = no such curve, though single readings can be large or run the other way; the % refers to the polarisation; note: % is set by controls: 0 for no effect and ±100 for the full control effect
# Tb PGK inh – qHTS Assay to Find Inhibitors of Phosphoglycerate Kinase; Phosphoglycerate kinase, glycosomal (Trypanosoma brucei brucei), P07378; Potency, µM (titrated, usually from 57.5 µM), for the others: top-dose activity change, negative = inhibition, usual class: inhibitors; actives 0.043% (n = 380,000); PGK/GAPDH coupled, Kinase-Glo luminescence, 60 min; note: % is set by controls: 0 for no effect and ±100 for the full control effect; nearly all actives have a fitted effect of over 60% in size
#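 Recombinant glycosomal PGK reaction used 1,3-bisphosphoglycerate generated in-well by GAPDH (100nM final) in 100mM TEA pH 7.6, 5mM MgCl2, 0.01% Tween-20. After 60 minutes at room temperature, ATP was read by Kinase-Glo Plus luminescence end-point.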
# GLP1R inv ag – qHTS of GLP-1 Receptor Inverse Agonists (Inhibition Mode) | Glucagon-like peptide 1 receptor (Homo sapiens), P43220 | HEK293 GLP-1R CRE-luciferase, luminescence, 24 h; GLP-1R form is constitutively active | Potency, µM (doses to about 38.3 µM), for the others: at the highest dose activity change, negative = inhibition, usual class: inhibitors | actives 1.6% (n = 410,000) | AID 624417, 2012; note: % is set by controls: 0 for no effect and ±100 for the full control effect; nearly all actives have a fitted effect of over 55% in size
#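 qHTS in 1536-well format: reporter HEK293 cells expressing constitutive GLP-1R activity in DMEM + 10% Nu serum, 24 hr with compounds at 37 deg C, luminescence read after 12 min with detection reagent.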
# The depositor's hits bear a star; i = inactive; ? = inconclusive; . = no result given; [ ] = remark or other dose. Rows were chosen to be rich in hits. Some 1.8% of all compounds tested hit in one or more screens of this group. Unless noted, calls come from the whole dose curve; as a rule, active = well fitted curve in the direction sought with a large enough effect; inconclusive = small, poorly fitted or top-dose-only effect, or another doubt; inactive = no such curve, though single readings can be large; an effect the other way counts as inactive or inconclusive. Potency is the fitted concentration of half-maximal effect.
SMILES,GLP1R cytotox,Tb PFK inh,GLP-1R agonist,Pin1 inh,Tb PGK inh,GLP1R inv ag
COc1ccc(S(=O)(=O)Nc2cccc(-c3ccc(N4CCCCC4)nn3)c2)cc1F,-25.6%,.,.,27.5%,-4.9%,?
Cc1cccc2cc(/C=C3\N=C(c4ccccc4)OC3=O)c(N3CCOCC3)nc12,-6.0%,4.4%,5.8%,75.7µM*,-10.1%,2.7%
c1ccc(CN2CCC(Nc3nc(-c4cccs4)nc4ccccc34)CC2)cc1,?,2.1%,-4.1%,8.1%,-2.7%,7.08µM*
CCOc1ccc(NS(=O)(=O)c2ccc(C(=O)N(C)C)s2)cc1,-1.4%,.,.,0.8%,-6.2%,-19.0%
CC(C)(C)c1cc(NC(=O)COc2ccc(Br)cc2)n(-c2ccccc2)n1,-14.5%,-1.7%,4.8%,5.2%,3.1%,8.91µM*
Cc1ccc(-c2nn(-c3cccc(F)c3)cc2CN2CCN(c3ccccn3)CC2)o1,5.3%,-12.2%,-0.9%,30.9%,-7.2%,10µM*
CC(C)(C)NC(=O)CSc1nnc(-c2ccccc2)c(-c2ccccc2)n1,4.0%,-2.4%,8.3%,-10.8%,.,8.91µM*
CCOC(=O)CSc1nc2cc3c(cc2c(=O)n1CCCC(=O)NCCc1ccc(OC)c(OC)c1)OCO3,0.6%,.,.,-11.0%,-2.9%,10.6%
FC(F)Sc1ccc(NC(=S)NC(c2ccccc2)c2ccccc2)cc1,?,-1.4%,-5.0%,-3.6%,-29.8%,3.98µM*
Cn1c(=O)cc(SCC(=O)NCc2ccc(F)cc2)c2ccc(Cl)cc21,-4.4%,.,.,-0.6%,-3.1%,0.5%
Nc1nnnn1-c1ccccc1,.,.,2.1%,.,.,.
CC(=O)Nc1ccc(/C(C)=N/Nc2nc(N3CCOCC3)nc(N3CCOCC3)n2)cc1,33.2%[7.66 µM],-1.8%,11.3%,-16.0%,-0.9%,-12.2%[7.66 µM]
CCOC(=O)c1ccc(OCCN2C[C@H](O)[C@@H](O)[C@H](O)[C@H]2CO)cc1,.,.,-3.6%,.,.,.
CN(C)CC/C=C1\c2ccccc2Sc2cc(F)c(Cl)cc21,?,.,0.0%,3.0%,4.5%,7.94µM*
Cc1ccc2nc(-c3cccs3)c(Nc3c(C)cccc3C)n2c1,-3.5%,.,.,-10.1%,4.0%,?
CC[n+]1c(/C=C2\Sc3ccccc3N2C)ccc2cccc(C)c21,?,2.3%,-2.5%,109.9%,-4.6%,12.6µM*
S=C(NCc1ccccn1)Nc1ccc(Cl)cc1,?,0.2%,6.5%,-1.0%,-3.6%,?
Cn1c(-c2ccccc2)cc2ccccc21,-1.6%,2.4%,3.5%,0.3%,-5.6%,-12.1%
CC(C)N(C(=O)c1nn(C)c2c1CSc1ccccc1-2)C1CCCCC1,-11.9%,0.9%,6.8%,-0.9%,-7.7%,10µM*
CC(C(=O)O/N=C(\N)c1ccccn1)c1ccc([N+](=O)[O-])cc1 (stereo not given),-6.2%,?,12.0%,-1.4%,-6.8%,-12.1%
COc1ccc(Cl)cc1NC(=O)CN1C(=O)C(C)(C)c2cc(S(=O)(=O)N3CCCCC3)ccc21,-19.6%,.,.,8.9%,5.9%,11.2µM*
CCCCCCn1c(=O)n2n(c1=O)[C@@H]1CN(S(=O)(=O)c3ccc(C)cc3)C[C@]1(O)[C@@H](OC(=O)NCc1ccccc1)C2,-17.3%,.,-2.6%,.,8.3%,11.2µM*
Cc1ccc(Cl)cc1NC(=O)Cn1ncc2c(C)n(Cc3ccccc3F)c(C)c2c1=O,1.3%,.,.,?,i,21.8%
COc1ccc(-c2nnc(NC(=O)c3ccccc3C)o2)cc1,?,8.1%,-3.4%,-2.4%,-14.4%,10µM*
CC1(C)Cc2cccc(C(=O)Nc3ccncc3)c2O1,-4.1%,-1.7%,17.8%,0.0%,9.6%,-14.4%
